From PubChem BioAssay come the findings set out here.

Calls of active or inactive are those of the source.

Assay [1] concerns the target Albumin (Bos taurus) (UniProt P02769). Description: compounds binding labelled BSA control protein – biochemical, small-molecule microarray, Alexa647 label, 635/667 nm fluorescence, artefact control for SMM control protein annotation, profiling panel (AID 1118).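 Further: score merges 667 nm emission intensity and signal-to-noise per printed compound spot.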 The note with it: BSA-A647 binding, fluorescence 635 nm, higher = more signal.
The nature of assay [2]: probe aXIP binding to arrayed compounds – biochemical, NeuroSMM set, 635/667 nm fluorescence, primary screen (AID 1119).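 Further: probe is the protein aXip251-270 applied at 1 µg/mL to compound-printed slides; binding of probe to printed compounds measured as 667 nm fluorescence plus signal to noise.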 The note with it: small-molecule microarray, higher = more signal, called active from +8 up or from −8 down.
The nature of assay [3]: probe aNOTCH3 binding on compound microarray – biochemical, small-molecule microarray, 635/667 nm fluorescence, primary screen (AID 1120).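 Further: probe is a biotin-tagged antibody raised against NOTCH3 rather than NOTCH3 protein; score merges spot fluorescence near 667 nm with spot signal to noise.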 The conditions noted are these: higher = more signal.
Assay [4] can be described thus: probe aNOTCH2 binding on compound microarray – biochemical, small-molecule microarray, 635/667 nm fluorescence, primary screen (AID 1121).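 Further: score merges feature fluorescence read at 667 nm with its signal to noise.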 The note with it: higher = more signal.
For assay [5], the target named is Carbonic anhydrase 2 (Homo sapiens) (UniProt P00918). Description: compounds binding carbonic anhydrase 2 – biochemical, small-molecule microarray, Alexa647-labelled CAII, profiling panel (AID 1122). The note with it: CAII-A647 binding fluorescence, higher = more signal.
Assay [6] can be described thus: COS7 lysate on small-molecule microarray, probe aHis, 635 nm (AID 1123).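 Further: z-score combines 667nm fluorescence intensity with signal-to-noise per printed compound spot.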 The conditions noted are these: COS7 cell lysate, fluorescence, higher = more signal.
Assay [7] can be described thus: probe aLAP1 signal on lysate-treated microarray – cell lysate, small-molecule microarray, COS7 lysate, primary screen (AID 1124).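 Further: lysate comes from COS7 cells expressing LAP1 and is applied at 0.3 µg/mL; score merges spot fluorescence near 667 nm with signal-to-noise over triplicate slides.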 The conditions noted are these: probe aLAP1, fluorescence, higher = more signal.
In assay [8] the test system is Sam68 (KHDRBS1). Description: compounds binding KHDRBS1 protein – biochemical, small-molecule microarray, 635 nm fluorescence, primary screen (AID 1125).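 Further: score merges 667 nm channel intensity with signal to noise over triplicate slides.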 The note with it: higher = more signal.
Assay [9] relates to Chordin-like protein 2 (CHRDL2). Description: compounds binding chordin-like 2 – biochemical, small-molecule microarray, 635 nm fluorescence, primary screen (AID 1126).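 Further: printed compound slides probed with Chrdl2 protein at 4 µg/mL for 1 h at 4 C; score merges 667 nm emission intensity with signal to noise over three replicate slides.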 The note with it: fluorescence 635 nm, higher = more signal.
In assay [10] the target is Concanavalin-A (Canavalia ensiformis) (UniProt P02866). Description: compounds binding concanavalin A lectin – biochemical, small-molecule microarray, Alexa647 label, 635 nm, artefact control for SMM control protein annotation, primary screen (AID 1127).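 Further: z combines 667 nm emission intensity with signal-to-noise across three replicate slides.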 The note with it: ConA-A647 binding fluorescence, higher = more signal.
Chain of Concanavalin-A (Canavalia ensiformis) (P02866 whole entry, looked up): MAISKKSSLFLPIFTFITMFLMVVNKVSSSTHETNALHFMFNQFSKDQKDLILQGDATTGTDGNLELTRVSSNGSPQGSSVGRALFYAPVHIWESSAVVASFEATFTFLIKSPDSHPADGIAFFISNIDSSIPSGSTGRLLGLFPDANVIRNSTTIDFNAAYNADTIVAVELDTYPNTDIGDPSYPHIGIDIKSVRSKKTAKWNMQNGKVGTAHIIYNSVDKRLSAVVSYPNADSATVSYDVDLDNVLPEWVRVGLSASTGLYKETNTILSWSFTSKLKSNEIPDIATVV
Assay [11] can be described thus: compounds binding Alexa647 anti-His antibody – biochemical, small-molecule microarray, 635 nm fluorescence, artefact control for SMM control protein annotation, primary screen (AID 1128).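 Further: score merges feature fluorescence with signal-to-noise for each printed compound spot.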 The note with it: higher = more signal.
For assay [12], the system named is Human papillomavirus type 1a E7 protein (residues 1-88). As to the kind of experiment: HPV1a E7 small-molecule binders, primary screen, biochemical, small-molecule microarray, residues 1-88, 635 nm (AID 1129). The conditions noted are these: small-molecule microarray binding, fluorescence 635 nm; higher = more signal.
Assay [13] has as its target Focal adhesion kinase 1 (Homo sapiens) (UniProt Q05397). As to the kind of experiment: PTK2 protein binding on printed compound slides – biochemical, small-molecule microarray, 635/667 nm fluorescence, BSA, DTT, primary screen (AID 1130).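 Further: composite of spot emission at 667 nm and signal to noise over triplicate slides.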 The conditions noted are these: 635 nm fluorescence, higher = more signal.
Assay [14] has as its system Fibrinogen (Alexa647-labelled). As to the kind of experiment: Alexa647-fibrinogen binding to printed small molecules – biochemical, small-molecule microarray, 635/667 nm fluorescence, artefact control for SMM control-protein annotation, profiling panel (AID 1131).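 Further: z-score merges 667 nm fluorescence with per-spot signal-to-noise over triplicate slides.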 The conditions noted are these: fibrinogen-A647 binding fluorescence, higher = more signal.
For assay [15], the target named is Follistatin (Homo sapiens) (UniProt P19883). Description: FST protein binding to printed compounds – biochemical, small-molecule microarray, 635/667 nm fluorescence, primary screen (AID 1132). The note with it: 635 nm fluorescence, higher = more signal.
Chain of Follistatin (Homo sapiens) (P19883 whole entry, looked up): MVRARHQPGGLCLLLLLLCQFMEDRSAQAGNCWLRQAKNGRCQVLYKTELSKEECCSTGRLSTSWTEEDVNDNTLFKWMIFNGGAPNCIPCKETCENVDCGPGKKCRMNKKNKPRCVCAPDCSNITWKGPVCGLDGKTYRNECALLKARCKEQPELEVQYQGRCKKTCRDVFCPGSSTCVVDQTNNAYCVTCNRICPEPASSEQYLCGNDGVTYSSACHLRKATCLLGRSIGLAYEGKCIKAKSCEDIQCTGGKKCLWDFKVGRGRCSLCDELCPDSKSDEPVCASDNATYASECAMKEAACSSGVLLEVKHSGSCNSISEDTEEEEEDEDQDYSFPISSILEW
For assay [16], the target named is Fibroblast growth factor 2 (Homo sapiens) (UniProt P09038). Description: basic fibroblast growth factor binding to printed compounds – biochemical, small-molecule microarray, 635/667 nm fluorescence, primary screen (AID 1133). The note with it: FGF2, fluorescence 635/667, higher = more signal.
Chain of Fibroblast growth factor 2 (Homo sapiens) (P09038 whole entry, looked up): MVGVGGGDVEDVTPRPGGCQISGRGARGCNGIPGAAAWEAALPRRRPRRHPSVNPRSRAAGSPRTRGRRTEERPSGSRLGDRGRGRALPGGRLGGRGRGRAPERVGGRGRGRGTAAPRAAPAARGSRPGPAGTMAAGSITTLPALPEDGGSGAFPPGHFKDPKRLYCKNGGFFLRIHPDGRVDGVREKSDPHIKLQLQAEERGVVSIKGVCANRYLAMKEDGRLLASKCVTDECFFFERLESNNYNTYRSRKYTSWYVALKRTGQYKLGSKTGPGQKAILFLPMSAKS
A short description of assay [17]: JC-1 mitochondrial potential readout, lung cancer cells – cell-based, A549, JC-1 fluorescence, basal, 24 h, 100 nL, profiling panel (AID 1138).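 Further: A549 lung adenocarcinoma cells under basal conditions with no added stimulus; test concentration not given here.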 The note with it: higher = more signal.
The test system of assay [18] is Lefty1. As to the kind of experiment: Lefty1 protein binding to printed compounds – biochemical, small-molecule microarray, 635/667 nm fluorescence, primary screen (AID 1139). The conditions noted are these: fluorescence 635/667, higher = more signal.
In assay [19] the test system is wheat germ agglutinin (Triticum aestivum), Alexa647-labelled. Description: Alexa647-WGA lectin binding to printed small molecules – biochemical, small-molecule microarray, 635/667 nm fluorescence, artefact control for SMM control-protein annotation, profiling panel (AID 1140).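 Further: score merges 667 nm feature emission with signal to noise over triplicate slides.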 The conditions noted are these: WGA-A647 binding, 635 nm fluorescence, higher = more signal.

Assay [20] has as its target Luciferin 4-monooxygenase (Photinus pyralis) (UniProt P08659). As to the kind of experiment: inhibition of purified Photinus pyralis luciferase – biochemical, luminescence, purified enzyme, 2006 set, primary screen (AID 1141).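 Further: cell-free assay with purified firefly luciferase at 100 ng per well in PBS; test concentration not given here.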 The conditions noted are these: purified firefly luciferase, SteadyGlo luminescence, 30 min; higher = more signal, called active from +8 up or from −8 down.

Chain of Luciferin 4-monooxygenase (Photinus pyralis) (P08659 whole entry, looked up): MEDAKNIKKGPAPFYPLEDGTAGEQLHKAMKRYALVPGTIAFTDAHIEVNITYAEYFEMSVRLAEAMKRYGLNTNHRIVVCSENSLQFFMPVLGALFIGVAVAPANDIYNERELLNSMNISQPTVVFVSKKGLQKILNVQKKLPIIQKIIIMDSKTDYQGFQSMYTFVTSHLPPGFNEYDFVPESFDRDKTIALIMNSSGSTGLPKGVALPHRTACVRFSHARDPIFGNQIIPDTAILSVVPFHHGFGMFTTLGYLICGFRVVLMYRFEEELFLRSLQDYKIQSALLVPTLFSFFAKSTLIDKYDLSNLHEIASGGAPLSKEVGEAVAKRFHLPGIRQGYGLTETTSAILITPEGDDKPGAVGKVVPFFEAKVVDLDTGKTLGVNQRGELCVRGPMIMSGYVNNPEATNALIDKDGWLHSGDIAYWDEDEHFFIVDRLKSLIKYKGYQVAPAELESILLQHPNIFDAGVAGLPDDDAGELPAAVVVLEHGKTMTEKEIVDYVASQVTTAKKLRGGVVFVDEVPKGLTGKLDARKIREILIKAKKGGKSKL
Chain of Focal adhesion kinase 1 (Homo sapiens) (Q05397 whole entry, looked up): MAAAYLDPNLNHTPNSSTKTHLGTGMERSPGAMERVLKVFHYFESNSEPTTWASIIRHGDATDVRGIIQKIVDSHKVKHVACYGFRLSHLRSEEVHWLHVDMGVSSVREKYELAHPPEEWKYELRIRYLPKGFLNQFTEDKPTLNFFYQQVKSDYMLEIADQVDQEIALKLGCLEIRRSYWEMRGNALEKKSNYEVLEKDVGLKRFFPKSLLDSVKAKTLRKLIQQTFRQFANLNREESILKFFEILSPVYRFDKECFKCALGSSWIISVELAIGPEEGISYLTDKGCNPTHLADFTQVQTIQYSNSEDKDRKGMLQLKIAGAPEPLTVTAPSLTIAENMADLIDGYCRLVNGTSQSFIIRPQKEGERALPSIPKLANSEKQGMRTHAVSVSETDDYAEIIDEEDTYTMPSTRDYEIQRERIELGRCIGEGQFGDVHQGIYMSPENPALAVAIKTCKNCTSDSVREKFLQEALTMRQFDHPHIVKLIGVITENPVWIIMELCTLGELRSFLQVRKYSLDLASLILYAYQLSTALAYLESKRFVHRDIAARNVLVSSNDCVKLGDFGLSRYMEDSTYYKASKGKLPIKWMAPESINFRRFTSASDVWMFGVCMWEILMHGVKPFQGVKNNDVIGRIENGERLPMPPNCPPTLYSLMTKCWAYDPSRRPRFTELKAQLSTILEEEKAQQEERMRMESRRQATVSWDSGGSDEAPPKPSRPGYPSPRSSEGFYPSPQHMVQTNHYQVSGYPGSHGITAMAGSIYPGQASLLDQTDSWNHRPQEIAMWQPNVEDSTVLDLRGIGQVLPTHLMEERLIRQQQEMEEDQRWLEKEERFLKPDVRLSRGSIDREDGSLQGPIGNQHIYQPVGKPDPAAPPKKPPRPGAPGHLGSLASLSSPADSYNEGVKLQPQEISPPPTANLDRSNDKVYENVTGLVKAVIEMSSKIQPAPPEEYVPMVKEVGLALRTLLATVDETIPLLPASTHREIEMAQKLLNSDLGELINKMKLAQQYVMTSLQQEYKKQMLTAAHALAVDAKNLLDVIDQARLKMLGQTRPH
Chain of Albumin (Bos taurus) (P02769 whole entry, looked up): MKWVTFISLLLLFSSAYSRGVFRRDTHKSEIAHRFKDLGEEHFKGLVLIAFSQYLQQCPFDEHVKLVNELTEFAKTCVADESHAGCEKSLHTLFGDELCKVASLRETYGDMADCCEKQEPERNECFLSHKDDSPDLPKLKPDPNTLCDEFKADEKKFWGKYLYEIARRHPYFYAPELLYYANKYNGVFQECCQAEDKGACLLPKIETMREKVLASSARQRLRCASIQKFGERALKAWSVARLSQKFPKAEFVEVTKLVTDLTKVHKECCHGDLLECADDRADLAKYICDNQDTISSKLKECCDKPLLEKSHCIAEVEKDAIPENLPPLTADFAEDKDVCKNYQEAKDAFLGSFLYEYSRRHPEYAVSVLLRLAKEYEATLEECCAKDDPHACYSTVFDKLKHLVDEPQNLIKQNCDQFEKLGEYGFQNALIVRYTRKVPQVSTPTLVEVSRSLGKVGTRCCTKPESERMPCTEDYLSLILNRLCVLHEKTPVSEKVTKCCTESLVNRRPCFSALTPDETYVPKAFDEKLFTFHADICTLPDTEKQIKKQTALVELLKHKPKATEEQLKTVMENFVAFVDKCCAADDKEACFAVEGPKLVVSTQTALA

Consider `C=C[C@H](C)[C@H](OC(=O)Nc1ccc(OC)cc1)c1ccc(O)c2ccccc12`, for which the composite z-score in [1] is 0.171; in assay [3], -0.185; in assay [4], -0.193; in assay [5] it was 0.696; in [6], 0.702; in assay [7], 0.513. Moreover, the composite z-score is -0.07 in assay [8]; 0.396 in assay [9]; -0.503 in [10]; -0.732 in assay [11]; -0.337 in assay [12]; -0.208 in assay [13]. In addition, the composite z-score in assay [14] worked out at 0.604; in [15], 0.782; in assay [16] it was 0.39; in assay [18], 0.47; in [19], 0.0411. For the same compound, the composite Z-score in assay [2] was 0.741 (inactive). In addition, the z-score in assay [17] was -1.6; in [20] it was -3.78 (inactive).

For the compound `CCCCC(=O)N(Cc1ccccc1F)[C@@H]1CC(C(=O)NCCO)=C[C@H](Oc2c(I)cc(CO)cc2OC)[C@H]1O`, the composite z-score is -0.823 in assay [1]; 0.201 in [3]; -0.0128 in [4]; 0.521 in assay [5]; 1.54 in assay [6]; 0.44 in assay [7]. Also, the composite z-score was 1.3 in assay [8]; 1.5 in assay [9]; 1.19 in assay [10]; 1.28 in assay [11]; 1.25 in [12]; 1.38 in assay [13]. Also, the composite z-score in [14] is 0.96; in [15] it was 1.51; in assay [16], 2.04; in assay [18], 1.58; in assay [19], 0.736. In assay [2], the composite Z-score is -0.685 (inactive). Also, the z-score in assay [17] is -1.47; in [20], 1.57 (inactive).

Take `C=C(COC)C(=O)CC[C@H](OC(=O)c1cccnc1)c1ccccc1OCCO`: the composite z-score was 0.233 in assay [1]; 0.217 in [3]; -0.0846 in assay [4]; 0.286 in assay [5]; 0.765 in [6]; 0.591 in [7]. The composite z-score was 1.32 in assay [8]; 0.906 in assay [9]; 0.475 in [10]; 1.12 in assay [11]; 1.16 in assay [12]; -0.0493 in assay [13]. For the same compound, the composite z-score is 0.756 in [14]; 1.36 in assay [15]; 1.56 in assay [16]; 1.47 in [18]; 0.18 in assay [19]. The composite Z-score in [2] is 0.708 (inactive). In addition, the z-score is -0.0406 in assay [17] and -2.36 (inactive) in [20].

With `CN(C)CCCCCCNC(=O)[C@@H]1C[C@@H]2C(=O)NCC(=O)N2[C@@H]1c1cccc(OCCO)c1`, the composite z-score in [1] was -0.615; in [3], 0.113; in assay [4], -0.0519; in assay [5] it was 0.63; in [6] it was 2.54; in assay [7], 0.212. For the same compound, the composite z-score in [8] worked out at 1.3; in assay [9] it was 1.35; in [10], 1.22; in assay [11] it was 2.96; in assay [12], 1.28; in assay [13] it was 0.446. Besides, the composite z-score in assay [14] was 0.232; in assay [15] it was 1.34; in assay [16], 0.826; in assay [18] it was 1.36; in assay [19] it was -0.0165. In addition, the composite Z-score in assay [2] was 1.04 (inactive). Besides, the results for the z-score in [17] and in [20] were 0.295 and -0.791 (inactive), respectively.

Turning to `CC1CC/C=C\[C@H]2OC34C=CCN(c5ccc6ccccc6c5)C(=O)[C@H]3N(CCCCCO)C(=O)[C@@H]4C2C(=O)O1` (stereo not given in full), the composite z-score in assay [1] is -0.158; in [3] it was -0.372; in assay [4] it was -0.0941; in assay [5] it was -0.622; in assay [6], -0.357; in assay [7], -0.615. Also, the composite z-score in assay [8] was -1.95; in assay [9], -1.25; in assay [10], -1.23; in assay [11], -0.946; in [12], -0.824; in assay [13], -0.673. Also, the composite z-score in [14] was -2.2; in assay [15], -1.02; in [16], -1.65; in assay [18], -0.994; in [19] it was -0.0369. The composite Z-score in assay [2] was 0.322 (inactive). Further, the z-score in [17] was 0.987; in [20] it was -0.391 (inactive).

On to `Cc1ccccc1/C=C/C=O`, for which the composite z-score in assay [1] was -0.699; in [3] it was -0.19; in assay [4], -0.171; in assay [5] it was -0.293; in [6] it was -0.256; in assay [7] it was -0.298. Further, the composite z-score in assay [8] was -1.35; in [9], -0.56; in [10], -0.485; in assay [11] it was -0.0248; in assay [12] it was -1.29; in [13], -0.3. For the same compound, the composite z-score in [14] is -2.75; in assay [15] it was -0.0561; in assay [16] it was -0.134; in assay [18], -0.234; in assay [19], -0.604. Also, the composite Z-score in assay [2] was -0.0934 (inactive). Further, the z-score was 0.795 in assay [17] and 0.702 (inactive) in [20].
